# Assay results as given in PubChem BioAssay AID686979 (National Center for Advancing Translational Sciences (NCATS), 2013).
# About 50,000 (12%) of roughly 420,000 compounds were called active. Inconclusive results (about 26%) are left out. The call rests on the fitted dose curve; in most records, active means well fitted inhibition curve with a large enough effect; inconclusive means small, poorly fitted or top-dose-only effect; inactive means flat fitted curve, though single readings scatter. The full list was thinned out, with actives kept by preference.
# Experiment: qHTS for Inhibitors of human tyrosyl-DNA phosphodiesterase 1 (TDP1): qHTS in cells in presence of CPT; further: nearly all actives have a fitted effect of over 55% in size
# Details: chicken DT40 Tdp1-/-;hTDP1 cells + 20 nM CPT, ATP luminescence, 48 h; series mostly up to 46.2 µM; activity change, negative = growth inhibition: at the top concentration
# Outline: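 Chicken DT40 Tdp1-/- cells complemented with human TDP1, 400 cells/well, exposed to compounds plus 20 nM camptothecin for at least 48 h at 37 C; viability read as ATP content by CellTiter-Glo luminescence.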
# On the % scale 0 is the no-effect control and ±100 the full control effect; potency means the concentration at half of the fitted maximal effect.
SMILES,Potency,"activity change, negative = growth inhibition"
CC1CN(S(=O)(=O)c2cccc(C(F)(F)F)c2)CN1C(=O)N1CCOCC1 (configuration not stated),–,15.4% (inactive)
Cc1ccc(C(=O)Nc2ccc3[nH]c(=O)c(=O)[nH]c3c2)cc1,–,26.4% (inactive)
CN(C)C(=O)c1cccn(Cc2cccc(C(F)(F)F)c2)c1=O,–,-13.1% (inactive)
COc1cc(NC(=O)c2nn(-c3ccc(C)cc3)c(=O)c3c2c2ccccc2n3C)cc(OC)c1OC,–,-3.89% (inactive)
CC1CCN(C(=O)c2ccc3c(=O)n4c(nc3c2)CCCCC4)CC1,–,-3.88% (inactive)
CCOCCc1nn2c(=O)cc(COC(=O)CNC(=O)c3ccc(C(C)(C)C)cc3)nc2s1,16.4 µM (active),–
O=C(c1cn(-c2ccccc2)nc1-c1cccnc1)N1CCCCC1,–,0.912% (inactive)
CCOC(=O)C1=C(NC(=S)NC(=O)c2ccccc2)c2ccccc2CC1(C)C,–,-8.29% (inactive)
COc1ccccc1-n1c(SCC(=O)Nc2cccc(C(=O)O)c2)nnc1-c1ccccc1O,–,-3.19% (inactive)
CC1=C(C(=O)N(C)C)CC(CC(=O)NCCc2ccccn2)C(=O)N1CCC1=CCCCC1 (configuration not stated),–,5.55% (inactive)
CC(C)=CCc1ccc(O)c(=O)cc1C(C)C,20.6 µM (active),–
COC(=O)c1ccc(C)c(NC(=O)C2CC(=O)N(C3CCCC(C)C3C)C2)c1 (configuration not stated),–,-28.8% (inactive)
COc1cc2ccc(C(C)=O)c(O)c2cc1OC,–,9.28% (inactive)
CCOc1ccc(S(=O)(=O)NCCC(=O)N2CCCCCCC2)cc1,–,-23.7% (inactive)
Cc1cnc(C(=O)N2CCCC(N3CCN(c4ccccc4F)CC3)C2)cn1 (configuration not stated),–,-22.6% (inactive)
COc1ccccc1C(=O)Nc1ccc(Nc2ccccc2)cc1,–,22.7% (inactive)
Cc1ccc(S(=O)(=O)c2nnn3c2nc(N2CCN(c4ccccc4F)CC2)c2cc(Cl)ccc23)cc1C,–,4.64% (inactive)
CN1CCN(S(=O)(=O)c2ccc(Nc3ccc(F)cc3)nc2)CC1,–,-5.23% (inactive)
O=C(NCCOc1ccccc1Cl)C(=O)Nc1ccccc1,20.6 µM (active),–
CCCCNC(=O)c1ccc2c(c1)NC(=O)C(C(C)C)N2 (configuration not stated),–,-22% (inactive)
CCCCc1nc2ccc(F)cc2cc1C,–,-17.5% (inactive)
CCCOC(=O)c1[nH]c2c(c1C)C(=O)CC(c1cccs1)C2 (configuration not stated),0.58 µM (active),–
Cc1[nH]c2ccccc2c1C(=O)CSCC(=O)O,–,-19.6% (inactive)
COc1cccc(Nc2ncc3ncc(=O)n(C4CC4)c3n2)c1,14.6 µM (active),–
Cc1cc(C(=O)OCC(=O)Nc2ccccc2Cl)c(C)o1,inactive,–
COc1ccc(Cc2nnc(SCC(=O)Nc3ccc(C)c(C)c3)o2)cc1OC,–,-0.721% (inactive)

SMILES,Potency,"activity change, negative = growth inhibition"
Cc1ccc(CC2C(=O)N(c3ccc(F)cc3)C(=O)C2C)cc1 (configuration not stated),–,11.8% (inactive)
CCCN1C2CCCC1CC(NC(=O)NC13CC4CC(CC(C4)C1)C3)C2 (configuration not stated),16.4 µM (active),–
CCc1ccc(Oc2coc3cc(O)ccc3c2=O)cc1,–,-11% (inactive)
CC1CCC(NC(=O)CNC(=O)c2ccc3ccccc3c2)CC1 (configuration not stated),–,-25.8% (inactive)
O=c1c(O)c(Br)ccc2c(Br)c(O)c(O)c(O)c12,–,-8.83% [at 9.04 µM] (inactive)
Cc1ccc(Cl)cc1NC(=O)c1ccccn1,–,-18.9% (inactive)
NC(=O)c1ccc(Nc2ccc3nonc3c2[N+](=O)[O-])cc1,–,0.436% (inactive)
Cc1cc2ccccn2c1C(=O)c1cccc(S(=O)(=O)N2CCOCC2)c1,14.6 µM (active),–
CC/C(O)=C1\C(=O)CC(C)(C)CC1=NCCc1nc2ccccc2[nH]1,23.1 µM (active),–
CCCNC(=O)c1ccc(N2CCC3(CC2)CC(c2ccc(Cl)cc2)=NO3)c([N+](=O)[O-])c1,23.1 µM (active),–
O=c1c([N+](=O)[O-])cccn1Cc1ccc(F)cc1Cl,11.6 µM (active),–
CS(=O)(=O)c1ccc(C(=O)OCC(=O)NNC(=O)COc2ccc(Cl)cc2)cc1,–,6.33% (inactive)
O=C(CSC1=Nc2ccccc2C2=NC(CC(=O)NCc3ccco3)C(=O)N12)NCc1ccco1 (configuration not stated),–,-13.9% (inactive)
COc1cccc(CNC(=O)C2CCCN(c3ncnc4c3nc3n4CCCCC3)C2)c1 (configuration not stated),23.1 µM (active),–
COc1cc(/C=N/Nc2nc3ccccc3s2)ccc1O,1.46 µM (active),–
CC(=O)c1ccc(NS(=O)(=O)c2ccc(-c3cc(C)no3)s2)cc1,–,-24.3% (inactive)
Cc1ccc(NC(=O)CN(C)C(=O)c2ccc(Br)o2)cc1,–,-1.54% (inactive)
O=C1O/C(=C\c2ccc(O)cc2)C(O)=C1c1ccc(O)cc1,–,-3.86% (inactive)
O=C(O)C(=Cc1ccc([N+](=O)[O-])cc1)CCc1ccccc1,–,-0.638% (inactive)
CCNS(=O)(=O)c1ccc(CCC(=O)N2CCN(c3ccc(OC)cc3)CC2)cc1,–,-1.27% (inactive)
COc1ccc(C(C)C)cc1-c1ccc2nncn2c1,–,-1.77% (inactive)
CC(C)CCN1CCN(Cc2ccc(C(F)(F)F)cc2)CC1CCO (configuration not stated),–,-29.5% (inactive)
O=c1[nH][nH]c(=O)c2cc(N3CCCC3)ccc12,–,5.12% (inactive)
COc1cncc(-c2cnc3sc(NCCc4ccccn4)nn23)c1,13 µM (active),–
CCOc1ccccc1C(=O)NCC(c1ccc(N(C)C)cc1)N1CCCC1 (configuration not stated),20.6 µM (active),–
O=C(CSc1nnc(-c2cccs2)n1-c1ccccc1)NCc1ccco1,–,2.07% (inactive)

SMILES,Potency,"activity change, negative = growth inhibition"
CC(C(=O)O)c1ccc(C2CCCCC2)c2ccccc12 (configuration not stated),–,15.3% (inactive)
CCNC(=O)N1CCN(S(=O)(=O)c2ccc3c(c2)OCCCO3)CC1,–,-1.82% (inactive)
CCC(C)NC(=O)c1cc(Cl)ccc1OC (configuration not stated),–,-7.43% (inactive)
COC(=O)C1(C)NC(c2ccc(C)cc2)C2C(=O)N(c3ccc(F)cc3)C(=O)C21 (configuration not stated),–,-1.12% (inactive)
CCCC(C(=O)NC1CCCC1)N(C(=O)Cn1nnc(-c2ccc(C)o2)n1)c1cccc(O)c1 (configuration not stated),–,7.3% (inactive)
CC(=O)Nc1ccc(NC(=O)C2CCCN2S(=O)(=O)c2cccc(C(F)(F)F)c2)cc1 (configuration not stated),–,-24.5% (inactive)
CCc1nc2c(OCc3ccc(Cl)cc3Cl)cccn2c1N(C)C(=O)C(C)C,7.31 µM (active),–
O=C(NCCCNC(=O)c1ccccc1Cl)c1cnccn1,–,14.9% (inactive)
CC(C)CC1(C)NC(=O)N(CC(=O)Nc2ccc3c(c2)OCCO3)C1=O (configuration not stated),–,7.31% (inactive)
Cc1ccnc(NC(=O)C2CCN(S(=O)(=O)c3c(C)c(C)cc(C)c3C)CC2)c1,–,26.2% (inactive)
Nc1cccc(-c2cncc(N3CCN(Cc4ccccn4)CC3)n2)c1,–,-23.8% (inactive)
CSc1ccc(NC(=O)/C=C/C(=O)O)cc1,–,13.8% (inactive)
C[C@H](CO)N1C[C@H](C)[C@@H](CN(C)C(=O)NC2CCCCC2)Oc2ccc(NC(=O)c3ccncc3)cc2C1=O,–,6.58% (inactive)
COc1cc(C(=O)NC(=S)NCc2ccco2)cc(OC)c1OC,18.4 µM (active),–
Cc1ccc(CN(C)C[C@@H]2OCc3cnnn3CCCC(=O)N([C@@H](C)CO)C[C@H]2C)cc1,–,-7.27% (inactive)
COCCN(C(=O)C(C)N1C(=O)c2ccccc2C1=O)c1c(N)n(CC(C)C)c(=O)[nH]c1=O (configuration not stated),–,-29.5% (inactive)
CC(C)c1ccc(NC(=O)C2CCN(c3nc(-c4ccc(C(C)C)cc4)no3)CC2)cc1,13 µM (active),–
Cn1c(=O)c2c(-c3ccccc3Br)n(Cc3ccccc3)cc2n(C)c1=O,20.6 µM (active),–
COc1ccc(C(=O)NC(=S)N2CCNC(=O)C2CC(=O)OC(C)C)cc1 (configuration not stated),–,-7.41% (inactive)
CCc1ccccc1NS(=O)(=O)c1ccc2nc(-c3ccccc3)[nH]c2c1,20.6 µM (active),–
CCCn1c(SCC(N)=O)nnc1C(C)C,–,-3.06% (inactive)
Cc1oc2cc(Br)c(O)c(Br)c2c1C(=O)c1ccccc1,–,10.4% (inactive)
COc1ccccc1C(=O)N1C(CC(=O)Nc2ccccc2C)C(=O)NC2CCCCC21 (configuration not stated),–,-19% (inactive)
CC(=O)CC(CC(=O)NC1CCCCC1)c1ccccc1 (configuration not stated),–,-7.82% (inactive)
N#Cc1ccc(S(=O)(=O)NCC(=O)OCC(=O)NCCc2ccccc2)cc1,–,7.05% (inactive)
C/C=C/C1=C(C(=O)O)N2C(=O)[C@@H](NC(=O)[C@H](N)c3ccc(O)cc3)[C@H]2SC1,–,22.8% (inactive)

SMILES,Potency,"activity change, negative = growth inhibition"
Cn1nnnc1SCCNCc1ccc(Cl)c(Cl)c1,–,-1.39% (inactive)
CC(C)(C)C(=O)/C(C#N)=C/c1ccc(O)cc1,–,-4.28% (inactive)
O=C(Cc1ccccc1)Nc1ccc(C(=O)Nc2ccccc2C(=O)O)cc1,–,10.8% (inactive)
COc1ccc(-c2c(NC(=O)c3ccco3)oc3ccc(Cl)cc3c2=O)cc1,–,-6.75% (inactive)
O=C(NC1Cc2ccccc2C1)c1cc(COc2cccc(C(F)(F)F)c2)on1,–,-25.4% (inactive)
NC(N)=N/N=C/c1ccc(OCc2ccc(Cl)cc2Cl)cc1,25.9 µM (active),–
COC(=O)c1c(NC(=O)CN2CCN(S(=O)(=O)c3ccccc3[N+](=O)[O-])CC2)sc2c1CCC(C)C2 (configuration not stated),–,-7.69% (inactive)
O=C(NCCN1CCCC(O)C1)c1cc(COc2c(F)cccc2F)on1 (configuration not stated),–,-2.59% (inactive)
Cc1ccc(NC(=O)CSc2nnc3[nH]c(=O)cc(C)n23)cc1Cl,–,12.9% (inactive)
CC(CNC(=O)c1ccc(N)cc1)NC(=O)c1ccc(N)cc1 (configuration not stated),–,-14.5% (inactive)
Cc1onc(-c2ccccc2)c1C(=O)N1CCN(S(=O)(=O)c2ccccc2C(F)(F)F)CC1,–,-3.88% (inactive)
COC(=O)/C=C\C(=O)Nc1cccc([N+](=O)[O-])c1,1.03 µM (active),–
Cc1nn(CC(=O)N2CCCCC2)c(=O)c2nn(-c3ccccc3)c(C)c12,–,-16% (inactive)
CCOC(=O)C1CCN(S(=O)(=O)c2c(C)noc2C)CC1,–,-0.368% (inactive)
COc1ccccc1C(=O)Nc1nc2nc(-c3ccccc3)cc(=O)n2[nH]1,–,-23.3% (inactive)
CN(C)/C=C(/C(=O)c1ccccc1)S(=O)(=O)c1ccc(Cl)cc1,–,0.918% (inactive)
Fc1cccc(Cl)c1COc1ccc(-c2nnco2)cc1,–,-8.97% (inactive)
COc1ccc(-c2[nH]c3c(c2-c2c(-n4cccc4)n(C)c(=O)n(C)c2=O)c(=O)n(C)c(=O)n3C)cc1,–,-19.5% (inactive)
CCOc1ccccc1CN1CCN(C2CCC2)CC1CCO (configuration not stated),–,1.66% (inactive)
Cc1ccc(NC(=S)N/N=C2/CCCc3c(C)cc(C)cc32)cc1,–,4.83% (inactive)
Cc1ccc(C(=O)Cn2cccn2)cc1,–,-0.868% (inactive)
COc1cccc(C(=O)Nc2ccc(NC(=O)c3ccco3)cn2)c1,–,-16.7% (inactive)
CCN(CC)S(=O)(=O)c1ccc2c(c1)c(=O)c(C(=O)N1CCN(c3cccc(Cl)c3)CC1)cn2C,–,-62.1% (inactive)
CN1C(=O)[C@H]2[C@@H](/C=C/c3ccccc3)N3C(=O)CN(Cc4ccc(-c5ccccc5)cc4)C(=O)[C@@]3(C)[C@H]2C1=O,25.9 µM (active),–
